Test results reported in the supplement of paper PMC10849652.
The full data set covers some 7,900 targets. This sample favours those with a hit. About 0.6% of all pairs of compound and target were hits.

Experiments:
Test in all cases: log2 fold change, soluble protein after heating vs DMSO (PISA); higher = thermal stabilisation; K562 cells, 10 uM, 30 min; active = over 0.2 and 3.5 SD of the protein, either way, in both replicates (recomputed)
[1] = compound: CS(=O)(=O)c1ccc(-c2cnc(N)c(C(=O)Nc3ccccc3)n2)cc1
Outline: (§1)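 K562 cells (2×10^6 cells/mL) were treated with 10 μM compound for 30 min, and aliquots were heated for 3 min over 48°C-58°C. Pooled aliquots were extracted in PBS with 0.5% NP-40 at 4°C, and the supernatant after 21,000xg for 90 min was measured by TMTpro 16plex LC-MS/MS with channel sums equalised. Reported thermal stability, relative to control samples and from duplicates, is a log2 fold change.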

[2] = compound: C[C@@H](Oc1cc(-c2cnn(C3CCNCC3)c2)cnc1N)c1c(Cl)ccc(F)c1Cl [crizotinib]
Outline: as §1

[3] = compound: C[C@@H]1COCCN1C2=NC(=NC(=C2)C3(CC3)S(=O)(=O)C)C4=C5C=CNC5=CC=C4
Outline: as §1

[4] = compound: C[C@H](C1=CC=C(C=C1)C(=O)NC2=C3C=CNC3=NC=C2)N
Outline: as §1

[5] = compound: C[C@H](Nc1ncnc2nc[nH]c12)c1cc2cccc(Cl)c2c(=O)n1-c1ccccc1 [duvelisib]
Outline: as §1

[6] = compound: Cc1cc(Nc2cc(CN3CCOCC3)c3nc(C)c(Cc4ccc(Cl)cc4F)n3n2)n[nH]1 [gandotinib]
Outline: as §1

[7] = compound: Cc1cc(Nc2cc(N3CCN(C)CC3)nc(Sc3ccc(NC(=O)C4CC4)cc3)n2)n[nH]1 [tozasertib]
Outline: as §1

[8] = compound: Cc1cc(SCc2sc(-c3ccc(C(F)(F)F)cc3)nc2C)ccc1OCC(=O)O
Outline: as §1

[9] = compound: Cc1ccc(-n2nc(C(C)(C)C)cc2NC(=O)Nc2ccc(OCCN3CCOCC3)c3ccccc23)cc1 [doramapimod]
Outline: as §1

[10] = compound: Cc1ccc(C(=O)N(CCCN)[C@@H](c2nc3cc(Cl)ccc3c(=O)n2Cc2ccccc2)C(C)C)cc1 [ispinesib]
Outline: as §1

Measured: log2 fold change

PARP16 isoform 3 (UniProt Q8N5Y8)
inactive: [1] -0.008 | [2] 0.076 | [3] -0.021 | [4] 0.079 | [5] 0.048 | [6] 0.081 | [7] -0.007 | [8] -0.081 | [9] 0.072

PIGG (UniProt Q5H8A4)
Chain of UniProt Q5H8A4 (Q5H8A4 whole entry, looked up): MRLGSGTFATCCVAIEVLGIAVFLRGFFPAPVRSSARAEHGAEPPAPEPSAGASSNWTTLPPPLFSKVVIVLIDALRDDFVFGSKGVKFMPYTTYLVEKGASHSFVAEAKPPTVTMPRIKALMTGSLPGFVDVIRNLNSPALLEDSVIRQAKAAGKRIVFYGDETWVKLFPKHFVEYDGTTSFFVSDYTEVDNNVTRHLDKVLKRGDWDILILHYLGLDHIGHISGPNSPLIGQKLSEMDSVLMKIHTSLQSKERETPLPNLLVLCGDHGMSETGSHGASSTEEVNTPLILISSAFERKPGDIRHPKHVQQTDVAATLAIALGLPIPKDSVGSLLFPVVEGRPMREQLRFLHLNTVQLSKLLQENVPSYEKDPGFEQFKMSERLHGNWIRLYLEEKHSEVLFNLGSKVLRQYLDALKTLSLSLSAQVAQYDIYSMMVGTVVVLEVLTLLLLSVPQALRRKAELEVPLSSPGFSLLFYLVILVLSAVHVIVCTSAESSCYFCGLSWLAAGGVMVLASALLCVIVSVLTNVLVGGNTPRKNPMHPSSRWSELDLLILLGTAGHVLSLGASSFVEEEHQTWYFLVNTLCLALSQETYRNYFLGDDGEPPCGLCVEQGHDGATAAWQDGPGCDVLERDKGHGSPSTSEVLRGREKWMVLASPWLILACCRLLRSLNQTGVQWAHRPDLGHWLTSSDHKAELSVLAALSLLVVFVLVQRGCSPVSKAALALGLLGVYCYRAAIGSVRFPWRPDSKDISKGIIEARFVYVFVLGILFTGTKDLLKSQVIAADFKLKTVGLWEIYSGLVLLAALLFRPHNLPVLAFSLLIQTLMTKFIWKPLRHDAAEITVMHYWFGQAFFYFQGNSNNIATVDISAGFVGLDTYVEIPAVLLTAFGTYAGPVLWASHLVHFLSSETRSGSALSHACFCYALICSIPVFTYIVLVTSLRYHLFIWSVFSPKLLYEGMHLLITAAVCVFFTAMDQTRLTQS
inactive: [1] 0.062 | [2] -0.053 | [3] 0.01 | [4] -0.041 | [5] 0.046 | [6] -0.035 | [7] -0.013 | [8] 0.011 | [9] 0.098 | [10] -0.02

PCLAF (UniProt Q15004)
inactive: [1] -0.175 | [2] 0.027 | [3] -0.19 | [4] 0.052 | [5] -0.022 | [6] -0.07 | [7] -0.03 | [8] -0.097 | [9] 0.022 | [10] 0.079

PPOX (UniProt P50336)
inactive: [1] 0.173 | [2] -0.197 | [3] 0.128 | [4] -0.077 | [5] 0.304 | [6] 0.427 | [7] 0.019 | [8] 0.091 | [9] 0.378 | [10] 0.02

PKN1 isoform 2 (UniProt Q16512)
inactive: [1] 0.03 | [2] -0.233 | [3] -0.015 | [4] -0.12 | [5] 0.001 | [6] -0.165 | [7] -0.052 | [8] 0.075 | [9] 0.022 | [10] -0.065

PSMC4 (UniProt P43686)
inactive: [1] 0 | [2] 0.007 | [3] -0.056 | [4] 0.06 | [5] -0.076 | [6] -0.011 | [7] 0.04 | [8] 0.001 | [9] 0.02 | [10] -0.02

PPP4R3B (UniProt Q5MIZ7)
Chain of UniProt Q5MIZ7 (Q5MIZ7 whole entry, looked up): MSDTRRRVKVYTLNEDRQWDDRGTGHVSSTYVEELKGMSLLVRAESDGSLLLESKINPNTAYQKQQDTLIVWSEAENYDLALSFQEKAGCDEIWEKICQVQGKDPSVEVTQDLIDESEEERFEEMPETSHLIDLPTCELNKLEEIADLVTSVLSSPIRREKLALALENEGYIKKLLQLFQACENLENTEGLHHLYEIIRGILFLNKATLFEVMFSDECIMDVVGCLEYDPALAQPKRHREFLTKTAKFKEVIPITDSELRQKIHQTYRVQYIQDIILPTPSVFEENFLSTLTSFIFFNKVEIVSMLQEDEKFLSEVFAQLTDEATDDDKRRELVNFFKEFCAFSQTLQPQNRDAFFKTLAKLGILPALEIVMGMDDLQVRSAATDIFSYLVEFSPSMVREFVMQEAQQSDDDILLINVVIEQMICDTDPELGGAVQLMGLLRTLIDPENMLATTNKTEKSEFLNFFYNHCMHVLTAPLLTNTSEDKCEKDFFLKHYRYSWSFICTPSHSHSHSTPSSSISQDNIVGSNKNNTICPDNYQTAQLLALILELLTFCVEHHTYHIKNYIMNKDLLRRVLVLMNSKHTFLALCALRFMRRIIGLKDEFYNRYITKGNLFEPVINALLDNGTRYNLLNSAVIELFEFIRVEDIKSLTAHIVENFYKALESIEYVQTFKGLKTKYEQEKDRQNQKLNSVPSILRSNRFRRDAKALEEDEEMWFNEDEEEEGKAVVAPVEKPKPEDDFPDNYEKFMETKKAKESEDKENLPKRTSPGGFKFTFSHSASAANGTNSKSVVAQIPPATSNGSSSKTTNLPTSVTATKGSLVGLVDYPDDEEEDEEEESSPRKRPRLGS
inactive: [1] -0.003 | [2] 0.124 | [3] 0.064 | [4] -0.035 | [5] 0.048 | [6] -0.075 | [7] 0.149 | [8] 0.056 | [9] 0 | [10] 0.056

PRKAB2 (UniProt O43741)
inactive: [1] -0.08 | [2] -0.245 | [3] 0.021 | [4] -0.231 | [5] -0.154 | [7] 0.044 | [8] 0.051 | [9] -0.041 | [10] 0.143
active: [6] -0.484

PFAS (UniProt O15067)
inactive: [1] -0.062 | [2] 0.124 | [3] 0.014 | [4] 0 | [5] -0.026 | [6] -0.152 | [7] -0.132 | [8] 0.081 | [9] -0.018 | [10] 0.128

PPIL1 (UniProt Q9Y3C6)
inactive: [1] -0.029 | [2] 0.038 | [3] 0.018 | [4] 0.012 | [5] 0 | [6] 0.045 | [7] -0.01 | [8] 0.014 | [9] 0.031 | [10] -0.089

PRKCQ (UniProt Q04759)
active: [4] -0.374
inactive: [1] 0.021 | [2] -0.238 | [3] 0.037 | [5] 0.022 | [6] -0.165 | [7] -0.033 | [8] 0.023 | [9] 0.038 | [10] -0.106

PIR (UniProt O00625)
inactive: [1] 0.004 | [2] 0.042 | [3] 0.019 | [4] -0.085 | [5] 0.013 | [6] 0.048 | [7] 0.027 | [8] 0.057 | [9] 0.095 | [10] 0.045

PGM3 isoform 4 (UniProt O95394)
inactive: [1] 0.025 | [2] -0.098 | [3] 0.04 | [4] -0.024 | [5] 0.043 | [6] -0.034 | [7] -0.019 | [8] 0.108 | [9] 0.016 | [10] -0.09

PRPSAP2 (UniProt O60256)
Chain of UniProt O60256 (O60256 whole entry, looked up): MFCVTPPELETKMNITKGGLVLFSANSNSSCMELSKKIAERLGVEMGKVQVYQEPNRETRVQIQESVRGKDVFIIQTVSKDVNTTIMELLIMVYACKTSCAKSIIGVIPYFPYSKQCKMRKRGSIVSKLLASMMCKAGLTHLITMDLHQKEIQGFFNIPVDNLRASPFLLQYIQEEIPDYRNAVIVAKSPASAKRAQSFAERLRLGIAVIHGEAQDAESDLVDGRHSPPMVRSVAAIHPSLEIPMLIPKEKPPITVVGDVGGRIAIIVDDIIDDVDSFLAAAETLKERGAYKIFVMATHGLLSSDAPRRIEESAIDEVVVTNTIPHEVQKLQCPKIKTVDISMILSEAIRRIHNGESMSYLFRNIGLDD
inactive: [1] 0 | [2] 0.01 | [3] 0.112 | [4] -0.016 | [5] -0.013 | [6] 0.114 | [7] 0.038 | [8] 0.023 | [9] -0.007 | [10] 0.012

PC (UniProt P11498)
inactive: [1] 0.033 | [2] 0.103 | [3] 0.199 | [4] 0.167 | [5] 0.01 | [6] -0.143 | [7] -0.048 | [8] 0.024 | [9] 0.008 | [10] 0.186

PHKA1 (UniProt P46020)
inactive: [1] -0.036 | [2] -0.05 | [3] -0.048 | [4] 0.189 | [5] -0.074 | [6] -0.015 | [7] 0.279 | [8] 0.075 | [9] 0.037 | [10] -0.07

PHAX (UniProt Q9H814)
inactive: [1] -0.034 | [2] 0.097 | [3] -0.036 | [4] -0.01 | [5] 0.07 | [6] 0.035 | [7] 0.082 | [8] -0.062 | [9] -0.016 | [10] 0.017

PISD (UniProt Q9UG56)
inactive: [1] 0 | [2] -0.023 | [3] 0.045 | [4] -0.018 | [5] 0.044 | [6] -0.004 | [7] -0.025 | [8] 0.036 | [9] 0.006 | [10] 0.02

POMP (UniProt Q9Y244)
inactive: [1] -0.086 | [2] -0.059 | [3] -0.023 | [4] -0.076 | [5] 0.055 | [6] 0.027 | [7] 0.001 | [8] -0.245 | [9] -0.143 | [10] 0.108

PIP4P1 isoform 2 (UniProt Q86T03)
inactive: [1] 0.021 | [3] -0.123 | [4] 0.086 | [5] -0.085 | [6] 0.107 | [7] 0.021 | [8] -0.048 | [9] -0.025
active: [2] -0.395 | [10] -0.353

PSMD5 (UniProt Q16401)
inactive: [1] 0.008 | [2] 0.006 | [3] 0.046 | [4] -0.064 | [5] -0.023 | [6] -0.051 | [7] 0.043 | [8] -0.013 | [9] -0.03 | [10] 0.03

POLR3K (UniProt Q9Y2Y1)
Chain of UniProt Q9Y2Y1 (Q9Y2Y1 whole entry, looked up): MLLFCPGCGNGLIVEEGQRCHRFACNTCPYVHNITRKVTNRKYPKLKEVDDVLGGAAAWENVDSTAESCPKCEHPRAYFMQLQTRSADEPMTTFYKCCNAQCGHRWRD
inactive: [1] -0.026 | [2] 0.015 | [3] 0.035 | [4] -0.027 | [5] 0.067 | [6] 0.066 | [7] -0.011 | [8] -0.059 | [9] 0.038 | [10] -0.075

POLD3 (UniProt Q15054)
Chain of UniProt Q15054 (Q15054 whole entry, looked up): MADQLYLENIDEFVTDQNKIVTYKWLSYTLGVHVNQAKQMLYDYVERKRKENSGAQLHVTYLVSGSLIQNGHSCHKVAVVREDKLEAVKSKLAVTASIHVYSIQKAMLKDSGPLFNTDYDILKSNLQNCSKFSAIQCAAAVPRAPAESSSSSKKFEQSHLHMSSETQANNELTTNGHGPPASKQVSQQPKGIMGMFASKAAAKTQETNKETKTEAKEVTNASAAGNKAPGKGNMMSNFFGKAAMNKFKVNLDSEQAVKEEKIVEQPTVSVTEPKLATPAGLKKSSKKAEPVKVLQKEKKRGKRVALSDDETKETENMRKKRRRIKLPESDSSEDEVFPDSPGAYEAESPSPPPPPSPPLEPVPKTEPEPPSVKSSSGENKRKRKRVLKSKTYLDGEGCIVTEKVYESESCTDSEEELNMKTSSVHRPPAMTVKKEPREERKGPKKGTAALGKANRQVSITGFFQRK
inactive: [1] 0.177 | [2] -0.055 | [3] 0.155 | [4] -0.076 | [5] 0.018 | [6] -0.049 | [7] 0.048 | [8] 0.008 | [9] -0.012 | [10] -0.123

PTTG1 (UniProt O95997)
inactive: [1] -0.093 | [2] -0.012 | [3] -0.085 | [4] -0.044 | [5] 0.068 | [6] -0.108 | [7] -0.015 | [8] 0.021 | [9] 0.076 | [10] -0.034

PSME4 (UniProt Q14997)
Chain of UniProt Q14997 (Q14997 whole entry, looked up): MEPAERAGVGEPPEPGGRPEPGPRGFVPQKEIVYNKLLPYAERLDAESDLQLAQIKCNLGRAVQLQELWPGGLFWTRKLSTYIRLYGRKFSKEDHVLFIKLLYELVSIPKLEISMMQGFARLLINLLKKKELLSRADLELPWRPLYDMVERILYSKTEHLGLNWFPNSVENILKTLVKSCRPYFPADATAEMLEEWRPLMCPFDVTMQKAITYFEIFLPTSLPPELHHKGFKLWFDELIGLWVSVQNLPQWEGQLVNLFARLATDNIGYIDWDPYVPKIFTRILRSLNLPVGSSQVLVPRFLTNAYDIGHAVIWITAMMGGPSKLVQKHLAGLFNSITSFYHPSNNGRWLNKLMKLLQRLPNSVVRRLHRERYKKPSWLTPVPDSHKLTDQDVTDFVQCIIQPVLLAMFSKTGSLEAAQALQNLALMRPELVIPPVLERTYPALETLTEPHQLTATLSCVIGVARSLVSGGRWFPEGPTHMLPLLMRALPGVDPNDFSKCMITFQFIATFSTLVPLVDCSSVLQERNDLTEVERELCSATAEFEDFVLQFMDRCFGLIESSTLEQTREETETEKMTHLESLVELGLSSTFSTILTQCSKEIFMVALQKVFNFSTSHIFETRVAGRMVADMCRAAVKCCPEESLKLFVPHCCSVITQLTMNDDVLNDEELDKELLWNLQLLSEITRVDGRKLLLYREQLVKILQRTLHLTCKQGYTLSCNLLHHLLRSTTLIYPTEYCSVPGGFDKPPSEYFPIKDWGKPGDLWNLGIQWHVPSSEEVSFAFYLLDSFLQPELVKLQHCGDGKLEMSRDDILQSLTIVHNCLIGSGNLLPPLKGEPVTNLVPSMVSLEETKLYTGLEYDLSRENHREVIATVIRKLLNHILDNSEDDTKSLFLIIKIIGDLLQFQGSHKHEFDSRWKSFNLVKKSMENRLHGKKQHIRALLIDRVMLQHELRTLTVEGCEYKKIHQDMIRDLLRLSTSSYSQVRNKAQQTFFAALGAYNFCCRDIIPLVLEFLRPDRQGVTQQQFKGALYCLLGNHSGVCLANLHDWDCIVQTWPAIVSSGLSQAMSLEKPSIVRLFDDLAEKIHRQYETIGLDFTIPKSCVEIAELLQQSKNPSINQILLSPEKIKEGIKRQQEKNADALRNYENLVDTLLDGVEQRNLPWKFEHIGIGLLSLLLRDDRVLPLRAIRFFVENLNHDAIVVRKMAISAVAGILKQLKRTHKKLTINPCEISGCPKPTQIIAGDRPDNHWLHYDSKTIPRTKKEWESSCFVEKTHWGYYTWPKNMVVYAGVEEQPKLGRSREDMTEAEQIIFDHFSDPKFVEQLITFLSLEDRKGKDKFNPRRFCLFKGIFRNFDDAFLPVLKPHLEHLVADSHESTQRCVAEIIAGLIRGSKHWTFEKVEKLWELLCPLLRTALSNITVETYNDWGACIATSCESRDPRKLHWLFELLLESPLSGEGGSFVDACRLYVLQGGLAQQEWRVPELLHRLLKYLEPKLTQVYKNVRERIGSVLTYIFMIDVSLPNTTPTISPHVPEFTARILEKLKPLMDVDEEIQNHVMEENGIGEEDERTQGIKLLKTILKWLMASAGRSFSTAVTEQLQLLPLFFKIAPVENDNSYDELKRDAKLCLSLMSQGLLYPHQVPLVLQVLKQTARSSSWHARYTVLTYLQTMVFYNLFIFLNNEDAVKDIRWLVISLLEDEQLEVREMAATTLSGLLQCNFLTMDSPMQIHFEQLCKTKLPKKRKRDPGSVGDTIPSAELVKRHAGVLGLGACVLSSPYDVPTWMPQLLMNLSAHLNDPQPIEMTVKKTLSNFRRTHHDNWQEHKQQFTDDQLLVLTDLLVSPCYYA
inactive: [1] 0.036 | [2] -0.161 | [3] 0.013 | [4] 0.052 | [5] 0.02 | [6] -0.082 | [7] -0.078 | [8] 0.093 | [9] 0.045 | [10] -0.09

PTMA (UniProt P06454)
inactive: [1] -0.041 | [2] -0.302 | [3] -0.155 | [4] -0.034 | [5] 0.006 | [6] 0.059 | [7] 0.154 | [8] -0.042 | [9] 0.072 | [10] 0.199

PCBP2 isoform 3 (UniProt Q15366)
inactive: [1] -0.036 | [2] -0.018 | [3] 0.06 | [4] -0.031 | [5] -0.006 | [6] -0.065 | [7] 0.056 | [8] 0.072 | [9] -0.008 | [10] 0.005

PSMC1 (UniProt P62191)
Chain of UniProt P62191 (P62191 whole entry, looked up): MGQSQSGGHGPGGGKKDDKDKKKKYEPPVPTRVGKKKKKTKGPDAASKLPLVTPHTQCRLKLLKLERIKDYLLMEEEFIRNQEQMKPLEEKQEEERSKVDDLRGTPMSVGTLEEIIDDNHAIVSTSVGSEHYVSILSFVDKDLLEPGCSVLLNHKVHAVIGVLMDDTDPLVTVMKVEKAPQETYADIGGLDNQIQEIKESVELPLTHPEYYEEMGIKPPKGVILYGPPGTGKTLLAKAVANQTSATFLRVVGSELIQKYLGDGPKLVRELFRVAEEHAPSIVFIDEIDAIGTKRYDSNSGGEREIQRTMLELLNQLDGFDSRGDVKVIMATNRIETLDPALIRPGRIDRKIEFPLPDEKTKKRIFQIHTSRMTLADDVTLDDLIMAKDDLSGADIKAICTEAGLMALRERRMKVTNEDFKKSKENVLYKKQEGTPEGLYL
inactive: [1] 0.011 | [2] 0.023 | [3] -0.072 | [4] 0.073 | [5] -0.047 | [6] 0.06 | [7] 0.039 | [8] 0.01 | [9] 0.033 | [10] -0.036

PLK1 (UniProt P53350)
inactive: [1] -0.113 | [2] -0.105 | [3] -0.194 | [4] 0.031 | [5] 0.012 | [6] 0.095 | [7] 0.037 | [8] -0.1 | [9] 0.032 | [10] 0.01

PEX13 (UniProt Q92968)
inactive: [1] -0.005 | [2] -0.146 | [3] 0.034 | [4] -0.047 | [5] 0.078 | [6] -0.143 | [7] -0.163 | [8] -0.016 | [9] 0.056 | [10] -0.026
